# Screens as filed in PubChem BioAssay.
# D1 antagonist – blocks dopamine activation of the human D1 receptor; P21728; HEK293 TREx D1 cells, calcium flux, dopamine EC80; stronger effect = lower value; activity change, negative = inhibition, % at 10 µM; actives 3.2% (n = 360,000); AID 504652; in the data active means activity change below about -30%
#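 Cells carrying a force-coupled, tetracycline-inducible human D1 receptor report calcium flux. Each well gets a 10 s baseline, compound with 180 s monitoring, then an EC80 dopamine stimulus with a second 180 s kinetic read.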
# D3 ag – activates the human D3 dopamine receptor; AID 652048; max activation, %; D3R DiscoveRx beta-arrestin cells, luminescence, 90 min; actives 0.58% (n = 410,000); P35462; in the data active means max activation above about 30%
#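 Cells at 1500/well, incubated overnight, then treated with pinned compounds (dopamine as control) for 90 min at 37 degrees C. DiscoveRx reagent added for 30 - 60 minutes at room temperature; luminescence read.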
# ERG Ets-DNA blk – blocks human ERG Ets domain binding to DNA | actives 0.028% (n = 370,000) | Potency, µM (titrated, usually from 76.9 µM), hits mostly inhibitors | P11308 | fluorescence polarization, His-ERG Ets domain / labelled DNA; active means well fitted inhibition curve with a large enough effect in the polarisation, with a control signal flat; inconclusive means small, poorly fitted or top-dose-only effect, or effect the other way, or a change in a side signal; inactive means no such curve, though single readings can be large or run the other way; the % refers to the polarisation;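 further: polarization taken with two DNA probes labelled with fluorescein and Texas red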
# Target sequence (P11308 whole entry, looked up, the tested form may be a part): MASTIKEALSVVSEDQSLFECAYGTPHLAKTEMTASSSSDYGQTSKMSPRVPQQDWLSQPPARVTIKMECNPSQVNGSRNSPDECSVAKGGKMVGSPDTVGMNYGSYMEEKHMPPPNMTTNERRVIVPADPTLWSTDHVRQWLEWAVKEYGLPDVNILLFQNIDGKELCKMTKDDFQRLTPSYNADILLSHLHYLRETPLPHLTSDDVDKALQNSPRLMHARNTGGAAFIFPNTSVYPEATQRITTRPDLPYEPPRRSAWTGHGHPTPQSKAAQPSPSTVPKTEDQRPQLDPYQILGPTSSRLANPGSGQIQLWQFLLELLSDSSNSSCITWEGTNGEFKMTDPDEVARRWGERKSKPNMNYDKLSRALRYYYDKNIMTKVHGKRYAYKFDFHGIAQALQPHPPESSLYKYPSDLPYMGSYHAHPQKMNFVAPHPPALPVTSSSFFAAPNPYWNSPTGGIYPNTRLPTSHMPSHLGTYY
#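 His-tagged ERG Ets domain (1 uM in the protein solution; 300mM KCl, 50mM Tris-HCl, 1mM EDTA, 1mM DTT, pH 7.5) received compound, then a probe mix of 5 nM fluorescein-DNA and 100nM Texas-615-DNA. Fluorescence polarization was read for both dyes.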
# DRD3 antagonist – antagonists of human D3 dopamine receptor. P35462. D3R cells, DiscoveRx beta-arrestin luminescence, antagonist mode; stronger effect = lower value. max response, negative = inhibition, %. actives 2.5% (n = 360,000). AID 652054; in the data active means max response below about -50%; inconclusive means no clear call, values can overlap the other calls
#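 Cells expressing the human receptor were seeded at 1500 cells/well, incubated overnight at 37 degrees C in 5% CO2, then exposed to library compounds with dopamine controls for 90 minutes at 37 degrees C before luminescent detection.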
# D1 agonist – human D1 receptor agonism; HEK293 T-REx D1 cells, calcium flux, agonist mode; activation, % at 2 µM; actives 1% (n = 360,000); AID 504660; in the data active means activation above about 30%
#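 Inducible HEK293 T-REx D1 cells, force-coupled to calcium signalling, were plated at 4000 cells/well with tetracycline and held overnight at 30 C. After no-wash calcium dye loading, compound-evoked calcium rise over 180 s flagged agonists.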
# D1 potentiator – potentiators of human D1 dopamine receptor | actives 0.036% (n = 360,000) | AID 504651 | potentiation, % at 10 µM | HEK293 TREx D1 cells, calcium flux, dopamine EC20 potentiation | P21728; in the data active means potentiation above about 30%
# Hits are given with their value; n = inactive; u = inconclusive; x = not tested or not shown. Rows were chosen to be rich in hits. Some 6.1% of all compounds tested hit in one or more screens of this group.
SMILES,D1 antagonist,D3 ag,ERG Ets-DNA blk,DRD3 antagonist,D1 agonist,D1 potentiator
Cc1ccc(S(=O)(=O)/C(C#N)=C/c2c(N3CCC(C(N)=O)CC3)nc3c(C)cccn3c2=O)cc1,-46.6,n,n,u,n,n
Cn1c(/C(C#N)=C/c2ccc(O)cc2)nc2ccccc21,n,n,n,n,n,n
CC(C)c1cc(CN2CCN(Cc3ccc(F)c(F)c3)C(CCO)C2)[nH]n1 (stereo unspecified),n,n,n,u,n,n
Cc1cc(C)n(C(C)CNS(=O)(=O)c2ccc(C)c(C)c2)n1 (stereo unspecified),n,n,n,n,n,n
CC(=O)C1=C(O)C(=O)N(Cc2ccccc2)C1c1ccccc1F (stereo unspecified),n,n,n,n,n,n
O=C(c1ccc([N+](=O)[O-])cc1)N(Cc1ccccc1)c1ccccn1,n,n,n,-55,n,n
O=[N+]([O-])c1cc(Cl)c2cccnc2c1O,n,n,n,n,30.1,n
c1ccc(C2Nc3cccc4cccc(c34)N2)cc1,n,n,n,n,n,n
O=C(NC1CC1)c1ccc(CS(=O)c2ccccc2)o1 (stereo unspecified),n,n,n,n,n,n
CCCCn1nnnc1C(c1cc2ccccc2o1)N1CCN(C/C=C/c2ccccc2)CC1 (stereo unspecified),x,n,x,-72.1,x,x
CN(C(=O)CSc1nncn1-c1ccccc1)C1CCS(=O)(=O)C1 (stereo unspecified),n,n,n,-54,n,n
CCc1sc(Nc2cccc(Cl)c2)nc1-c1cc2cccc(OC)c2oc1=O,n,n,n,x,n,n
Nc1nc(N=Nc2ccc(O)cc2)cc(=O)[nH]1,x,n,x,-90.1,x,x
CCOC(=O)c1nnc(-c2ccccc2)[nH]c1=O,n,n,n,n,n,n
CC(C)C[C@H]1CN([C@@H](CC(C)C)CN2CCC[C@@H]2CN2C(=O)C(=O)NC[C@@H]2Cc2ccccc2)C(=O)C(=O)N1CC1CCCCC1,x,n,n,n,x,x
CCOC(=O)c1c(C)[nH]c(CCC(=O)NCc2ccc(OC)cc2OC)c1C,n,n,n,x,n,n
CC(OC(=O)CCN=C1NS(=O)(=O)c2ccccc21)C(=O)c1ccccc1 (stereo unspecified),n,n,x,n,n,n
COc1ccc(OC)c(NC(=O)CCN2CCN(c3ccccc3)CC2)c1,n,30,n,-53,n,n
C=C1C(=O)C=C[C@]2(C)C[C@@H]3OC(=O)[C@](C)(O)[C@H]3C[C@@H]12,n,n,n,u,n,n
Cn1c(CSc2nc3ccc(Br)cc3[nH]2)nc2ccccc21,n,n,x,n,n,n
Cc1ccc(Cl)c(OCCCCN2CCC(C)CC2)c1,x,n,n,n,x,x
COc1ccc(SC[C@H](C)CN2CC[C@H](C)CCC2=O)cc1,n,n,n,n,n,n
Nc1c2c(nc3ccccc13)CCC2,-43,n,n,n,n,n
C[C@@H](NC(=O)C1(c2ccccc2)CCN(C(=O)OC(C)(C)C)CC1)C(=O)N[C@@H](C(=O)O)c1ccccc1,-52,n,n,u,n,n
COc1ccc(/C=C/c2nnc(NC(=O)C(C)(C)C)s2)cc1,n,n,n,n,n,n
SMILES,D1 antagonist,D3 ag,ERG Ets-DNA blk,DRD3 antagonist,D1 agonist,D1 potentiator
COc1ccc(CNC(=O)c2[nH]c(C(F)(F)F)nc2-c2ccccc2)cc1OC,x,n,x,-57.6,x,x
Cc1onc(-c2ccccc2)c1CNS(=O)(=O)c1cccc(Cl)c1,n,n,n,n,n,n
Clc1ccc2scc(CN3CCCCC3)c2c1,n,n,n,-88,n,n
Brc1ccccc1OCCCN1CCCC1,-45,n,n,u,n,n
C/C(=N/NC(=O)c1ccc(Cl)s1)c1cccnc1,-48,n,n,n,n,n
CN(C)CCN(C(=O)c1ccc2ccccc2c1)c1nc2ccc(Br)cc2s1,n,n,n,-55,n,n
O=C(Cc1ccc(F)cc1)N1CCC(CC2CC(c3ccc(Cl)cc3)=NO2)(C(=O)NCC2CCCCC2)CC1 (stereo unspecified),n,n,n,n,n,n
Cc1ccc(C(=O)Nc2ccc(S(=O)(=O)Nc3onc(C)c3C)cc2)cc1,n,n,n,x,n,n
Cc1sc2ncnc(NCCN3CCOCC3)c2c1C,n,n,n,u,n,n
Cc1ccc(C)c(S(=O)(=O)C(C#N)c2nc3ccccc3nc2N2CCCC2)c1 (stereo unspecified),n,n,n,n,34,n
CCC(C)(C)c1ccc(OCCCC[n+]2cccc(C)c2C)c(C(C)(C)CC)c1,n,n,n,n,146,n
CC(C)CCN(C(=O)C1CSC2(C)CCC(=O)N12)c1c(N)n(Cc2ccccc2)c(=O)[nH]c1=O (stereo unspecified),n,n,n,n,n,n
COc1ccccc1CNC(=O)C1CCC(CNc2c(N3CCCCC3)c(=O)c2=O)CC1 (stereo unspecified),n,n,n,n,n,n
O=[N+]([O-])c1ccc(Nc2ccc(N3CCOCC3)cc2)c([N+](=O)[O-])c1,n,n,n,n,n,n
COc1ccc(OC)c(NC(=O)Cc2c(C(=O)O)n(C)c3ccccc23)c1,n,n,n,n,n,n
O=C(c1ccco1)N1CCN(CCCCOc2ccc(F)cc2)CC1,n,66,n,n,n,n
NNC(=O)c1cc2ccccc2[nH]1,n,n,n,-52,n,n
O=C(NC(NC(=S)Nc1c(Cl)cc(Cl)cc1Cl)C(Cl)(Cl)Cl)OCc1ccccc1 (stereo unspecified),n,n,x,-76,n,n
FC(F)(F)c1ccc(NC(=S)NC2CCCCC2)cc1,-44,n,n,n,n,n
CC(NCc1ccc(N(C)C)cc1)C1CC2CCC1C2 (stereo unspecified),n,n,n,-70,n,n
CSCCC(C(=O)Nc1c(C)cccc1C)N(C)CCc1ccccc1 (stereo unspecified),x,n,x,n,x,x
COc1ccc(CN/C(C)=C(/C#N)C(N)=O)cc1OC,-66,n,n,n,n,n
Nc1nc(Nc2ccccc2F)sc1C(=O)c1ccccc1,n,n,n,n,34,n
